This is a sample that favours compounds with a hit; in the whole collection about 19% have one here.
Pf growth 48h: inhibits P. falciparum growth in the first generation, 48 h; P. falciparum luciferase growth in erythrocytes, 48 h; Potency, µM (top dose mostly 28.7 µM), for inactives: at the top dose activity change, negative = inhibition, hits mostly inhibitors; 5.9% of 310,000 active; further: potency means the concentration at half of the fitted maximal effect; on the % scale 0 is the no-effect control and ±100 the full control effect
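Parasite viability was followed by luminescence of a genomically integrated firefly luciferase. Cultures held 0.1% parasitemia at 2% hematocrit (final), incubated under 5% CO2 at 37 C.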
Lassa entry inh: Lassa virus entry inhibition; 1.2% of 300,000 active; Potency, µM (titrated, usually from 37.9 µM), for inactives: at the highest dose activity change, negative = inhibition, usual class: inhibitors; Lassa virus pseudotype entry inhibition, cell reporter; AID 540256; calls by dose curve; tested in HEK293 cells; further: potency means the concentration at half of the fitted maximal effect; on the % scale 0 is the no-effect control and ±100 the full control effect; nearly all actives have a fitted effect of over 50% in size
Cycloheximide cs: affects cycloheximide protein synthesis inhibition readout, counter-screen; cell reporter, cycloheximide protein synthesis inhibition counterscreen; max response, %; 12% of 300,000 active; AID 2314; in the data active means max response mostly above about 13%, no sharp cut-off; inactive means mostly below about 14%; further: read at 38.3 µM for the half of the compounds with a filed dose; 0% is about no effect
Shiga toxin inh: inhibitors of Shiga toxin in Vero cells | Vero cells, Shiga toxin protein synthesis inhibition reporter | inhibition, % at 38.7 µM | 9.2% of 290,000 active; in the data active means inhibition mostly above about 28%, no sharp cut-off; inactive means mostly below about 43%; further: 0% is about no effect
Pf growth 96h: P. falciparum growth inhibition at 96 hours; P. falciparum luciferase reporter growth, 96 h; Potency, µM (titrated, usually from 28.7 µM), for inactives: at the top dose activity change, negative = inhibition, hits mostly inhibitors; 6.9% of 320,000 active; AID 504834; further: potency means the concentration at half of the fitted maximal effect; on the % scale 0 is the no-effect control and ±100 the full control effect
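Luminescence readout: decreased luciferase signal marks inhibited growth of reporter-expressing P. falciparum in infected red cells (2% hematocrit, 0.05% parasitemia final), exposed to compound two generations (96 h, 37 C, 5% CO2).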
Marburg entry inh: inhibitors of Marburg virus binding or cell entry; Marburg virus pseudotyped entry inhibition, cell reporter; Potency, µM (doses to about 37.8 µM), without a hit: at the highest dose activity change, negative = inhibition, most hits filed as inhibitors; 1.8% of 300,000 active; AID 540276; calls by dose curve; tested in HEK293 cells; further: potency means the concentration at half of the fitted maximal effect; on the % scale 0 is the no-effect control and ±100 the full control effect
An asterisk follows results filed as active; ? = inconclusive; . = no result shown; [ ] = dose if it differs, or a comment. Unless noted, the call rests on the fitted dose curve; in most records, active means well fitted inhibition curve with a large enough effect; inconclusive means small, poorly fitted or top-dose-only effect, or another doubt; inactive means no such curve, though single readings can be large or run the other way.

SMILES	Pf growth 48h	Lassa entry inh	Cycloheximide cs	Shiga toxin inh	Pf growth 96h	Marburg entry inh
CCc1cccc(CC)c1-n1c(SCC(=O)N2CCc3ccccc3C2)nnc1-c1cccnc1	11.7µM*	?	-6.0	-13.0	6.57µM*	?
O=C(Oc1c(CN2CCOCC2)cc(Cl)c2cccnc12)c1ccccc1Cl	?	?	7.6	-3.4	1.31µM*	?
Cc1cc(C)c(C(=O)c2ccc(C(=O)NC(C)(C)C)cc2)c(C)c1	.	-3.2%	-1.5	-10.1	3.29µM*	-16.5%
CC1(c2nnc(-c3ccc(Cl)cc3)o2)CC(c2c(Cl)cccc2Cl)=NO1 (stereo not given)	-4.3%	.	-2.4	-7.3	24.7%	.
O=C(CC1C(=O)NCCN1CC1CCCCC1)NCc1cc(F)ccc1F (stereo not given)	-26.6%	-23.7%	-2.6	-3.5	-15.8%	?
COc1cc(NC(=O)C2CCN(S(=O)(=O)c3ccc(N4CCCC4=O)cc3)CC2)cc(OC)c1	-27.2%	.	-2.4	-1.0	9.28µM*	.
CCCN1C(=O)/C(=C/c2ccc(C)s2)NC1=S	-5.7%	0.9%	20.1*	37.7	26.3%	6.0%
COc1cccc(-c2cc3nc4c(c(N5CCC6(CC5)OCCO6)n3n2)CCC4)c1	?	.	10.5	16.8	?	.
Cc1c(C(=O)NCC2COc3ccccc3O2)oc2ccc(S(=O)(=O)N(C)C3CCCCC3)cc12 (stereo not given)	9.28µM*	-18.8%	-3.9	-11.0	.	?
N#CCCN(C(=O)COC(=O)CSc1ccc(Cl)cc1)c1ccccc1	.	8.3%	.	.	.	-1.5%
CCCCN1C(=S)NC[C@@H]1Cc1ccc(O)cc1	-1.0%	.	7.2*	-5.9	-9.5%	.
Cc1csc2nc(CNS(=O)(=O)c3ccc(-c4ccccc4)cc3)cn12	-7.1%	.	-3.6	1.3	?	.
CN(C)S(=O)(=O)Nc1ccc(Oc2ccccc2)cc1	10.7%	-6.4%	-1.0	-24.9	.	-16.0%
c1ccc(-c2ccc(-c3cnc4n3CCCCC4)cc2)cc1	?	?	22.5*	58.0	.	?
CCn1c(-c2sc(-c3ccccc3)nc2C)n[nH]c1=S	7.2%	-16.6%	-4.4	-22.2	-3.1%	-12.8%[46.1 µM]
CC1(C)Cc2c(C#N)c(N3CCN(C(=O)c4ccccc4Cl)CC3)nc(-c3ccco3)c2CS1	?	?	-2.9	-8.7	1.65µM*	-25.9%
COc1ccc(S(=O)(=O)N2CCC(C(=O)NC3CC3)CC2)cc1	9.28µM*	2.3%[46.1 µM]	8.2	-8.6	14.8%	-5.8%[46.1 µM]
Cc1ccc(/C=C(\CCC(=O)O)c2nc3ccccc3s2)cc1[N+](=O)[O-]	1.9%	10.3%	2.6	15.3	25.5%	2.3%
CCOC(=O)C1CCCN(C(=O)CCNS(=O)(=O)c2ccc(Br)cc2)C1 (stereo not given)	-22.0%	.	.	.	?	.
Fc1cccc(NC(=S)NCc2ccccn2)c1	124.0%	15.6%	49.9*	94.0*	31.6%	2.0%
Cc1ccc2nc(-c3ccncc3)cc(C(=O)Nc3ccc(F)cc3C)c2c1	6.57µM*	?	-2.4	-5.4	?	?
Cc1nc2ccn(Cc3ccccc3)c(=O)c2cc1C(=O)N1CCN(c2ccc(F)cc2)CC1	-17.1%	?	-2.4	-5.2	4.3%	-8.4%[46.1 µM]
c1ccc2c(SCc3cn4cccnc4n3)ncnc2c1	?	21.8%	7.6	13.1	?	-1.2%
COc1ccccc1CNC(=O)CSc1ccc(C)cc1	-0.6%	-1.8%	14.6	13.8	19.2%	?
O=C(N/N=C/c1cccc(NC(=O)c2ccc(Cl)cc2)c1)c1ccc(O)cc1	138.3%	.	60.0*	85.2*	?	.
CC(C)C(=O)Nc1nnc(-c2ccco2)s1	35.5%	12.1%	29.4*	95.1*	29.8%	10.4%
CCOc1ccc(CCNC(=O)COC(=O)c2cccc(S(=O)(=O)N3CCOCC3)c2)cc1OCC	9.28µM*	9.9%	.	.	?	-15.7%[46.1 µM]
Cc1cc(NC(=O)CN2CCc3ccccc3C2)nc2c1c(=O)oc1ccccc12	10.4µM*	.	5.5	-0.4	?	.
C[C@H]1C=C(C(=O)N2CCN(Cc3ccc4c(c3)OCO4)CC2)O[C@@H](OCc2ccc(CO)cc2)C1	?	.	1.8	-9.0	?	.
Cc1ccc(S(=O)(=O)N2CCN(c3ccnc4cc(Cl)ccc34)CC2)cc1	10.4µM*	-21.6%[46.1 µM]	-1.0	-0.5	?	5.01µM*

Assay outcomes: PubChem, National Center for Advancing Translational Sciences (NCATS)
